USP17 inh: human USP17-like deubiquitinase inhibition; purified USP17, Ub-rhodamine cleavage fluorescence, 3 h; A8MUK1; inhibition, % at 50 µM; AID 1645855; 6.5% of 47,000 active
USP28 block: human USP28 deubiquitinase inhibition; Q96RU2; purified USP28, Ub-rhodamine cleavage fluorescence, 30 min; inhibition, % at 25 µM; 3% of 47,000 active
USP30 inh: blocks human USP30 ubiquitin-rhodamine cleavage; 5.3% of 47,000 active; inhibition, % at 25 µM; Q70CQ3; purified USP30, Ub-rhodamine cleavage fluorescence
Starred values were filed as active, the others as inactive; i = inactive; x = no result given. Compounds with a hit are over-represented: about 11% of the library has one in this group of screens. Rule as the data show it: active = inhibition above about 30%; inactive = the rest.

SMILES	USP17 inh	USP28 block	USP30 inh
Cc1ccc(N(CC(=O)N2CCCc3ccccc32)S(=O)(=O)c2ccc3c(c2)OCCO3)cc1	7	13	32*
COc1ccc(CN2Cc3c(C(=O)N(C)C)nn(C)c3C2)cc1	-8	-4	5
O=C(NCCS(=O)(=O)N1CCc2ccccc2C1)c1ccccc1Br	-6	-3	4
O=C(CSc1ncnc2c1oc1ccccc12)NCC1CCCO1 (configuration not stated)	2	x	x
COc1ccccc1NS(=O)(=O)c1cc(NC(=O)CC(=O)c2ccc([N+](=O)[O-])cc2)ccc1C	x	12	11
Cc1c(C(=O)N2CCCCC2)c(S(=O)(=O)N2CCCCC2)c(C)n1C	4	-2	6
COc1ccc(C2CC(=O)c3cnc(NCC4CCCO4)nc3C2)cc1OC (configuration not stated)	16	14	30*
COC1=C(N)C(=O)c2nc(-c3nc(C(=O)O)c(C)c(-c4ccc(O)c(OC)c4O)c3N)ccc2C1=O	46*	31*	-172
O=C(Cn1cccc(S(=O)(=O)N2CCCCCC2)c1=O)Nc1ccc(F)cc1	42*	-18	5
COc1ccc(-c2cc(C(=O)N3CCN(c4ccc(N5CCOCC5)nn4)CC3)[nH]n2)cc1	38*	32*	24
COc1ccccc1N1CCN(C(=O)c2ccc3c(c2)N(Cc2cc(C)ccc2C)C(=O)c2ccccc2S3=O)CC1 (configuration not stated)	20	18	51*
COc1ccc(Cc2nc(-c3ccc4nncn4c3)no2)c(Cl)c1	0	41*	5
CSc1cccc(Nc2cc(C(=O)NCCCN3CCOCC3)c3ccccc3n2)c1	-28	-27	-44
CC1OC1C(=O)[C@]1(O)[C@H](C)[C@@H](O)[C@@]23O[C@@]2([C@H](O)c2c(O)cccc2C3=O)[C@H]1O (some centres not stated)	73*	8	-394
CCOC(=O)C1CCN(C(=O)c2[nH]nc3c2COc2ccccc2-3)CC1	18	x	x
Cc1ccc(S(=O)(=O)CCc2nc(-c3ccc4c(c3)ncn4C)no2)cc1	-13	x	x
O=C(Nc1ccccc1)N1CCCN(c2ccc([N+](=O)[O-])cn2)CC1	-17	-4	13
CC(=O)C1=C(O)[C@]2(O)C(=O)c3c(c(C)c4ccc(C)c(O)c4c3O)C[C@H]2[C@@H](N)C1=O	60*	61*	-37
O=C(NCc1cccnc1)c1c2c(NCC3CC3)ncnc2n2ccccc12	31*	-30	-108
c1ccc(-n2nnc(-c3noc(-c4ccco4)n3)c2-c2ccncc2)cc1	17	4	18
Cc1cc2ccccc2n1CCNS(=O)(=O)c1ccc([N+](=O)[O-])cc1	17	15	-63
Cc1cc(C)cc(C(=O)N2CCN(c3cc(=O)n(C)c(=O)n3C)CC2)c1	17	16	28
Cc1ccc2nc(CCc3ccc(NS(=O)(=O)c4ccc(F)c(Cl)c4)cc3)[nH]c2c1	19	14	8
COCCNC(=O)N1CCN2[C@H](C[C@@H](C(=O)N(C)C)[C@]23C(=O)Nc2ccccc23)C1	6	-4	0
O=C(C[C@@H]1CCN2C[C@@H]1CCCOc1ccccc1CN(C(=O)COc1ccccc1)CC2=O)N1CCOCC1	71*	55*	79*
SMILES	USP17 inh	USP28 block	USP30 inh
CCC1(C)Cc2c(sc3nc(SC)nc(SCC(=O)NCCc4ccccc4)c23)CO1 (configuration not stated)	9	-1	-27
CCOC(=O)c1cnc(Nc2ccccc2OC)c2ccccc12	8	-25	-93
COc1ccc(NS(=O)(=O)c2cccc(NC(=O)CC(=O)c3ccc([N+](=O)[O-])cc3)c2)cc1	76*	x	x
CC(NC(=O)CSc1nnc(C2CC2)n1Cc1ccccc1)c1ccco1 (configuration not stated)	1	-4	-54
Cc1ccccc1OCC(=O)Nc1ccc(O)c(-c2nc3ccccc3o2)c1	-17	14	16
O=c1oc2ccccc2cc1S(=O)(=O)N1CCCCC1	5	-2	0
Clc1ccccc1CSc1ncnc2c1oc1ccccc12	41*	13	30
CC(C)(Oc1ccc(Cl)cc1)C(=O)NCc1nnnn1-c1ccc(F)cc1	17	31*	18
Cc1nccn1-c1cccc(C2CCN(CC(N)=O)CC2)n1	-35	5	2
CC(OC(=O)c1ccc(NS(=O)(=O)c2ccc3c(c2)OCCO3)cc1)C(=O)Nc1cccc2ccccc12 (configuration not stated)	-2	-1	-11
COc1ccc(-c2nc3ccccc3o2)cc1NC(=O)Nc1ccccc1C	-213	-191	i
Cc1ccc2c(Nc3ccccc3)c(-c3nc(C)no3)cnc2n1	-14	12	-27
CC1CCN(C(=O)c2cc(=O)nc3sc(N4CCCCCC4)nn23)CC1	-16	-6	0
Cc1cc(C)n(-c2ccnc(N3CCC(C(=O)N4CCN(c5ccccn5)CC4)CC3)n2)n1	-4	30*	5
COc1cccc(C2CC(=O)Nc3ccsc32)c1OCc1ccccc1 (configuration not stated)	29	24	41*
COc1cc(NC(=O)Cn2nc(C(C)C)c(-c3cc(C)no3)cc2=O)cc(OC)c1	31*	38*	32*
Cn1c(=O)n(Cc2ccc(C(F)(F)F)cc2)c2cncnc21	0	-1	3
Cc1ccccc1NC(=O)CSc1nccn(-c2ccc(F)c(F)c2)c1=O	0	-7	-45
Cc1noc(C)c1S(=O)(=O)Nc1ccc(C(=O)Nc2ccc3c(c2)OCCO3)cc1	13	85*	0
COc1ccc(S(=O)(=O)N(C)C)cc1NC(=O)COC(=O)c1ccccc1	43*	15	14
Cc1cc(-c2ncc[nH]2)nc(C2CCN(C(=O)c3ccn(C)n3)CC2)n1	-30	-15	-17
COc1ccc(NC(=O)N2CCN(C3=CC4=NC(C)CN4C=N3)CC2)c(C)c1 (configuration not stated)	-33	-4	-4
C=C(C)[C@]1(O)CC[C@]2(C)C(CC=C(C)[C@@]23Cc2c(cc(-c4cccnc4)oc2=O)O3)[C@@]12CCC(=O)OC2 (some centres not stated)	-50	-6	-118
CCc1nc(SCC(=O)NC(C)CCc2ccccc2)c2c3c(sc2n1)COC(C)(C)C3 (configuration not stated)	16	11	18
Cc1ccc(NC(=O)c2cnc(N3CCOCC3)nc2)cc1F	89*	27	46*
CCc1nc(NC(=O)c2cnn(-c3ccc(F)cc3)c2)n[nH]1	18	x	x
CC(C)CC(=O)Nc1cc(F)c2nc(N3CCOCC3)ccc2c1	75*	-11	-53
O=C(CC1SC(=O)NC1=O)Nc1ccc(Cl)cc1 (configuration not stated)	2	x	x
CC(C)CCN1Cc2c(C(=O)Nc3ccccc3)ncn2-c2ccccc2S1(=O)=O	-10	-11	-13
O=C(Cc1ccccc1)c1c[nH]c(C(=O)NCc2ccncc2)c1	5	x	x

Assay outcomes (PubChem)
